Measurements reported in the supplement of paper PMC13380429.

Experiments:
[1] = system: Vero E6 infected with SARS-CoV-2; assay: morphology score (similarity to uninfected cells); higher = more like uninfected cells; conditions: 24 h
[2] = system: Vero E6 infected with SARS-CoV-2; assay: SARS-CoV-2 infection rate relative to infected DMSO; higher = more infection, active = 60 or less; conditions: 24 h

Row | SMILES | morphology score [1] | SARS-CoV-2 infection rate [2]
1 | CO/N=C(\C(=O)N[C@@H]1C(=O)N2C(C(=O)[O-])=C(C[N+]3(C)CCCC3)CS[C@H]12)c1csc(N)n1 [cefepime] (10 µM) | 0.0622 | 114% (inactive)
2 | COc1ccc(/C=C/CCCCOc2ccc(C(=O)c3cccc(C(=O)O)c3)cc2CCC(=O)O)cc1 (10 µM) | 0.0773 | 95% (inactive)
3 | CC[C@H](C)[C@@H]([C@@H](CC(=O)N1CCC[C@H]1[C@H](OC)[C@@H](C)C(=O)N[C@@H](Cc1ccccc1)c1nccs1)OC)N(C)C(=O)[C@@H](NC(=O)[C@H](C(C)C)N(C)C)C(C)C [dolastatin-10] (0.833333 µM) | 0.0156 | 106% (inactive)
4 | NC(=O)CCCCn1ccc(/N=C(\N)NCC(F)(F)F)n1 (10 µM) | 0.00958 | 100% (inactive)
5 | CN1CCN(CC/C=C2/c3ccccc3Sc3ccc(S(=O)(=O)N(C)C)cc32)CC1 [thiothixene] (10 µM) | 0.381 | 80.5% (inactive)
6 | O=C(/C=C/c1ccc(O)cc1)c1ccc(O)cc1O [isoliquiritigenin] (10 µM) | 0.403 | 103% (inactive)
7 | CC1(c2ccccc2)OC(C(=O)O)=CC1=O (stereo not given) [acifran] (10 µM) | 0.119 | 102% (inactive)
8 | CC1(C)CCC(C)(C)c2cc(C3(c4ccc5cc(C(=O)O)ccc5c4)SCCS3)ccc21 (10 µM) | 0.132 | 98% (inactive)
9 | C#Cc1cccc(Nc2ncnc3cc(OCCOC)c(OCCOC)cc23)c1 [erlotinib] (10 µM) | -0.159 | 116% (inactive)
10 | O=C(O)CCCO (10 µM) | 0.0908 | 104% (inactive)
